SMILES strings stand for the structures. Inconclusive results are not listed. Entries that show only a call come without a potency. Active and inactive are the calls of the source. Calls come from the whole dose curve; as a rule, active = well fitted activation curve with a large enough effect; inconclusive = small, poorly fitted or top-dose-only effect; inactive = flat fitted curve, though single readings scatter.
Potency is the fitted concentration of half-maximal effect.

The assay in a line: qHTS for Inhibitors of Cell Surface uPA Generation: Confirmatory Assay for Cherry-picked Compounds. The note with it: cell surface uPA activity generation, qHTS confirmation; series mostly up to 115 µM. In outline: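 RAW 264.7 cells at 4000/well, incubated overnight, then treated with compounds. After 24 h at 37 C, viability was read by ATPlite luminescence. An increase in signal indicates blocked uPA-dependent LF entry.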
(In qHTS, concentration-response curves come from the screen itself.)
As for `O=C(NNC(=O)c1cccnc1)c1ccncc1`, the Potency result was “inactive”. In the case of `O=C(CSc1nncs1)NC(=O)NCc1ccco1` it was “inactive”. In the case of `C=CCOC(=O)C1=C[C@H](c2ccc(C(F)(F)F)cc2)[C@@H](CCCO)[C@H](OCC)O1` it was “inactive”. In the case of `Cc1cc(C)nc(NC(=O)CSc2nccc(C)n2)n1` it was “inactive”; in that of `CCOC(=O)CN1C(=O)N[C@@H](c2ccccc2)C(C(C)=O)=C1C`, “inactive”; in that of `O=C(Nc1cccc(NC(=O)c2ccc(F)cc2)c1)c1ccc(F)cc1`, “inactive”. `COc1ccc(N(CN2C(=O)c3ccccc3C2=O)C(=O)C(C)C)cc1`: the Potency entry was “inactive”. In the case of `CCOC(=O)CC(=O)CSc1nc2c(C)c(C)ccc2cc1C` it was “inactive”; in that of `COc1ccc(-c2sc3ccccc3c2C#CCO)cc1`, “inactive”.

Turning to `O=C(O)c1ccccc1/C=N/NC(=S)NC1CCCCC1`, the Potency result was “inactive”. In the case of `COc1ccc(C(=O)NCCOC(C)C)cc1OC1CCN(C(C)=O)CC1` it was “inactive”. In the case of `COc1cc(CN2CCN(S(=O)(=O)c3ccccc3)CC2)cc(OC)c1OC` it was “inactive”; in that of `COc1ccc(/C(N)=N/OC(=O)Cc2ccccc2OC)cc1`, “inactive”; in that of `O=C(Nc1ccc(Cl)cn1)C1CCCN(c2ncnc3c2nc2n3CCCCC2)C1` (stereo not given), “inactive”.

For `O=C(Nc1ccnn1C1CCN(CCCC2CCCC2)CC1)c1ccccc1`, the Potency result is “inactive”.

For `CCOC(=O)C1(CCOc2ccccc2)CCN(Cc2ccc(O)c(OC)c2)CC1`, the Potency result was “inactive”. Turning to `CC(=O)COc1ccc2c(-c3cccc([N+](=O)[O-])c3)cc(=O)oc2c1`, the Potency entry is “inactive”.

In the case of `C=CCN1C=C2C(=O)C(C)(OC(=O)c3cnc4ccccc4n3)C(=O)C=C2C=C1/C=C/COC` (stereo not given), the Potency entry is “inactive”. As for `Cc1ccc(Nc2cc(C)c3ccc(O)cc3n2)cc1C`, the Potency was 6.56 µM (active). In the case of `CN(C)C(=S)Nc1ccc(S(=O)(=O)N2CCCCC2)cc1` it was “inactive”.
